The whole screen tested about 320,000 compounds, of which about 2,100 (0.66%) were called active. About 53% were inconclusive and are not listed. The call rests on the fitted dose curve; in most records, active means well fitted inhibition curve with a large enough effect in the signal ratio, with a control signal flat (not every such curve was filed as active); inconclusive means small, poorly fitted or top-dose-only effect, or effect the other way, or a change in a side signal; inactive means flat fitted curve, though single readings scatter; the % refers to the signal ratio. The entries come from a sample that favours actives as a whole.
Assay: qHTS Assay for Lipid Storage Modulators in Drosophila S3 Cells;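 on cell number change: cells counted by Cell Tracker Red CMTPX staining in the red channel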; on lipid storage change, negative = inhibition: on the % scale 0 is the no-effect control and ±100 the full control effect
Conditions: BODIPY lipid droplet fluorescence, 18-24 h, cells fed with added oleic acid; cell number change: measured here: cell count max response; series mostly up to 46.1 µM; lipid storage change, negative = inhibition: at the top concentration
How it was run: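 Laser-scanning cytometry quantifies lipid droplet accumulation (500–530 nm total intensity; droplet/cell object ratio) in oleic acid-fed (400 uM added) Drosophila S3 cells treated with a concentration series. 20 uM Triacsin C defined 100% inhibition.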
In the case of `COc1ccc(NC(=O)CC(NCCc2ccccc2)C(=O)O)c(OC)c1` (stereo not drawn), the “lipid storage change, negative = inhibition” value is reported as -5.38% (inactive) and the cell number change is reported as 2.02%. For `Cc1ccc(-c2nn(CC(=O)O)c(=O)c3ccccc23)cc1`, the “lipid storage change, negative = inhibition” value was 4.71% (inactive) and the cell number change was -4.34%. With `COc1ccc(Cc2c(C)nc(N)nc2Cl)cc1` the “lipid storage change, negative = inhibition” value was 16.4% (inactive) and the cell number change was 9.54%. For `O=C(NCCOC(=O)C1COc2ccccc2O1)C1COc2ccccc2O1` (stereo not drawn), the “lipid storage change, negative = inhibition” value was -28.4% (inactive). For `C=CCSc1nc(C)cc2c1C(=O)OC2`, the “lipid storage change, negative = inhibition” value was -1.91% (inactive) and the cell number change was -10%. With `Cc1ccccc1S(=O)(=O)Cc1ccc(C(=O)NCCCN2CCCC2)o1` the “lipid storage change, negative = inhibition” value was 1.07% (inactive) and the cell number change was 13.9%. In the case of `O=C1CN(C(=O)CNC(=O)c2cccc(Cl)c2)c2ccccc2N1`, the “lipid storage change, negative = inhibition” value is reported as 0.224% (inactive) and the cell number change is reported as 17%. For `COc1ccc(/C=C/C(=O)OCC(=O)c2c[nH]c3ccccc23)cc1`, the “lipid storage change, negative = inhibition” value was 9.96% (inactive) and the cell number change was 4.45%. With `CCCS(=O)(=O)c1nc(S(=O)(=O)c2ccc(C)cc2)c(N2CCC(C)CC2)s1` the “lipid storage change, negative = inhibition” value was -12.9% (inactive). With `COc1ccc(CC(=O)N(C)Cc2cccc(F)c2)cc1S(=O)(=O)N1CCOCC1` the “lipid storage change, negative = inhibition” value was 21.5% (inactive) and the cell number change was 18.8%. In the case of `Cc1ccc(S(=O)(=O)CC(=O)Nc2nc(-c3ccccc3)cs2)cc1`, the “outcome” value is reported as “inactive”. In the case of `O=C(Cc1ccc(Cl)c(Cl)c1)Nc1ccc(S(=O)(=O)Nc2ncccn2)cc1`, the “outcome” value is reported as “inactive” and the cell number change is reported as 8.75%. In the case of `O=CN1CCN(C(=O)c2ccccc2Cl)CC1`, the Potency is reported as 16.4 µM (active) and the cell number change is reported as -3.9%. With `O=C(CN1C(=O)CCS(=O)(=O)c2ccccc21)Nc1cccc(F)c1` the Potency was 23.1 µM (active) and the cell number change was 3.53%. With `CN(C)CC(=O)N1c2ccccc2CCc2ccc(NC(=O)c3ccc(N)cc3)cc21` the “outcome” value was “inactive”. For `O=C(/C=C/c1ccco1)N(Cc1ccccc1F)C1CCS(=O)(=O)C1` (stereo not drawn), the “lipid storage change, negative = inhibition” value was 23.1% (inactive) and the cell number change was 19.4%. In the case of `O=C1CC2(CCN(C(=O)c3ccc(Br)cc3)CC2)Oc2ccccc21`, the “outcome” value is reported as “inactive” and the cell number change is reported as -15.2%. For `O=C(Nc1c2c(nn1-c1ccccc1)CS(=O)(=O)C2)c1ccc2c(c1)OCO2`, the “lipid storage change, negative = inhibition” value was 17.4% (inactive) and the cell number change was -19%. With `CC1=[N+](CC(=O)NC(C)(C)C)CCc2ccccc21` the “lipid storage change, negative = inhibition” value was -0.327% (inactive) and the cell number change was -0.377%. With `Cc1ccc(S(=O)(=O)NCc2ccccc2)cc1C(=O)N(C)CC(=O)Nc1c(Cl)cccc1Cl` the “outcome” value was “inactive”. With `O=C(O)c1cccc(Nc2ncnc3ccc(Br)cc23)c1` the “lipid storage change, negative = inhibition” value was -2.57% (inactive) and the cell number change was -2.61%. With `S=c1[nH]nc(-c2cc(-c3ccccc3)n[nH]2)n1/N=C/C=C/c1ccccc1` the “lipid storage change, negative = inhibition” value was -0.135% (inactive) and the cell number change was 5.92%. In the case of `Cc1csc(N(C(=O)Cc2ccccc2F)c2ccccc2)n1`, the “outcome” value is reported as “inactive” and the cell number change is reported as 3.81%. In the case of `O=C(O)CSc1nnc(-c2ccc(Cl)cc2Cl)n1Cc1ccccc1`, the Potency is reported as 5.8 µM (active) and the cell number change is reported as -15.2%. In the case of `COc1ccc(CC(=O)Nc2nc(-c3ccc(OC)c(OC)c3)cs2)cc1OC`, the “outcome” value is reported as “inactive” and the cell number change is reported as -7.98%. In the case of `CCOC(=O)N1CCN(c2c(N3CCN(c4ccc(OC)cc4)CC3)c(=O)c2=O)CC1`, the “lipid storage change, negative = inhibition” value is reported as 2.64% (inactive) and the cell number change is reported as 5.73%. For `Clc1ccc(-c2noc(CCCOc3ccccc3)n2)cc1`, the “lipid storage change, negative = inhibition” value was 16.5% (inactive) and the cell number change was -10.9%. With `CCN(CC)CCC(c1ccc(N(C)C)cc1)c1c(OC)cc(OC)c2c(-c3ccccc3)cc(=O)oc12` (stereo not drawn) the “lipid storage change, negative = inhibition” value was 6.17% (inactive) and the cell number change was -6.71%. With `Cc1ccc(NC(=O)c2c(F)cccc2Cl)cc1NS(C)(=O)=O` the “lipid storage change, negative = inhibition” value was -2.17% (inactive) and the cell number change was 5.84%. For `Nc1cc(N)nc(SCC(=O)N2CCCCC2)n1`, the “lipid storage change, negative = inhibition” value was 6.72% (inactive) and the cell number change was 2.45%. For `CSc1ccccc1NC(=O)CN(Cc1ccccc1)S(C)(=O)=O`, the “outcome” value was “inactive”. With `CCOc1ccc(C(C)NC(=O)c2cc(=O)[nH]c3ccccc23)cc1OCC` (stereo not drawn) the Potency was 0.0021 µM (active) and the cell number change was 6.31%. For `COCCn1c(=O)[nH]c(=O)c2c(C(F)(F)F)cc(-c3cccs3)nc21`, the “lipid storage change, negative = inhibition” value was 7.94% (inactive) and the cell number change was 6.31%. In the case of `C/C(=N\O)C1CC(CC(=O)O)C1(C)C` (stereo not drawn), the Potency is reported as 2.06 µM (active) and the cell number change is reported as 4.13%. In the case of `CC(C(=O)N1CCc2ccccc21)N1CCN(c2ccccn2)CC1` (stereo not drawn), the Potency is reported as 23.1 µM (active) and the cell number change is reported as 18%. For `CCCC1(C(=O)OC)NC(c2ccco2)C2C(=O)N(c3ccc(C)cc3)C(=O)C21` (stereo not drawn), the “lipid storage change, negative = inhibition” value was 0.487% (inactive) and the cell number change was 3.89%. In the case of `CCc1nn(C(CC)C(=O)NCc2cccc(OC)c2OC)c(=O)c2cc3occc3n12` (stereo not drawn), the Potency is reported as 10.3 µM (active) and the cell number change is reported as -13.5%. In the case of `CN(C)c1ccc(C#Cc2ccc3cc(CCO)oc(=O)c3c2)cc1`, the “lipid storage change, negative = inhibition” value is reported as -0.121% (inactive) and the cell number change is reported as 24%. With `COc1ccc(N(C(=O)Cn2nnc(-c3ccc(F)cc3)n2)C(C)C(=O)NC2CCCC2)cc1` (stereo not drawn) the Potency was 1.3 µM (active) and the cell number change was 10.5%. In the case of `CN(Cc1ccc(F)cc1)S(=O)(=O)c1nnc(NC(=O)c2ccccc2)s1`, the “outcome” value is reported as “inactive” and the cell number change is reported as 3.05%. In the case of `CCn1c2ccccc2c2nc3cc(C(=O)O)ccc3nc21`, the Potency is reported as 0.58 µM (active) and the cell number change is reported as -24.2%. In the case of `CC(=O)N1CCc2cc(S(=O)(=O)Nc3ccc(C)cc3)ccc21`, the “lipid storage change, negative = inhibition” value is reported as -2.71% (inactive) and the cell number change is reported as 8.46%. For `CCCc1cc(=O)oc2cc(C)cc(OC(C)C(=O)NCCCN3CCOCC3)c12` (stereo not drawn), the “outcome” value was “inactive” and the cell number change was 6.42%. With `Cc1ccc(S(=O)(=O)CCSc2nc(C)cc(C(F)(F)F)c2C#N)cc1` the Potency was 16.4 µM (active) and the cell number change was -21.5%. With `CC(C)Cn1c(CCCNC(=O)c2ccco2)nc2ccccc21` the “outcome” value was “inactive”.

Reference: PubChem BioAssay AID2685 (National Center for Advancing Translational Sciences (NCATS), 2010)
Potency means the concentration at half of the fitted maximal effect.
